These results are taken from the antibiotic and cytotoxicity screens of Wong et al. (2023).

Out of some 39,000 compounds screened, about 3,300 (8.5%) were called active. What follows is part of a selection rich in actives, with near analogues and random picks from the rest.

This assay concerns HepG2. The assay can be described thus: cytotoxicity call (relative viability < 0.9). As to conditions: 10 µM.
On to `C[C@@H]1CCCCO[C@H](CN(C)C(=O)C2CCCCC2)[C@H](C)CN([C@@H](C)CO)C(=O)c2cc(NC(=O)Nc3ccc(F)cc3)ccc2O1`, for which the cytotoxicity call was “inactive”.

In the case of `c1cnc2ccc3ncccc3c2c1`, the cytotoxicity call is “inactive”. For `C[C@H]1CN([C@@H](C)CO)C(=O)c2cc(NC(=O)CCCN(C)C)ccc2O[C@H]1CN(C)Cc1ccc(Oc2ccccc2)cc1` the value was “active”; for `C[C@H]1CN([C@@H](C)CO)C(=O)c2cc(NC(=O)c3ccncc3)ccc2O[C@@H]1CN(C)Cc1ccc(Oc2ccccc2)cc1`, “inactive”; for `C[C@@H]1CN([C@H](C)CO)S(=O)(=O)c2ccc(C#Cc3ccccc3F)cc2O[C@@H]1CN(C)CC1CC1`, “inactive”.

For the compound `CN(C)CCCNC(=O)C[C@@H]1CC[C@@H]2[C@@H](COc3ccc(NC(=O)c4ccccc4F)cc3C(=O)N2C)O1`, the cytotoxicity call is “inactive”. The entry for `C[C@@H]1CCCCO[C@@H](CN(C)C(=O)Nc2ccc(C(F)(F)F)cc2)[C@@H](C)CN([C@H](C)CO)C(=O)c2cc(NC(=O)CCC(F)(F)F)ccc2O1` is “inactive”. For `C[C@@H]1CN([C@@H](C)CO)C(=O)c2cc(NC(=O)Nc3ccc(F)cc3)ccc2O[C@@H](C)CCCCO[C@@H]1CN(C)S(=O)(=O)c1ccc(Cl)cc1` the value was “inactive”; for `CCOCc1c[nH]c(=O)[nH]c1=O`, “inactive”.

With `COC(=O)/C=C/C(=O)OC`, the cytotoxicity call is “inactive”. Consider `COc1ccc(CN(C)C[C@@H]2Oc3ccc(NC(=O)CCCCCC(=O)Nc4ccccc4N)cc3CC(=O)N([C@H](C)CO)C[C@@H]2C)cc1`, for which the cytotoxicity call is “inactive”. In the case of `C[C@@H]1CCCCO[C@@H](CN(C)S(=O)(=O)c2ccc(Cl)cc2)[C@@H](C)CN([C@@H](C)CO)C(=O)c2cc(NC(=O)Nc3cccc4ccccc34)ccc2O1`, the cytotoxicity call was “active”. For `C[C@H](O)C#Cc1cnc2c(c1)C(=O)N([C@@H](C)CO)C[C@H](C)[C@H](CN(C)C(=O)Nc1ccc(C(F)(F)F)cc1)O2` the value was “inactive”; for `Nc1nc(=S)c2ncn([C@@H]3O[C@H](CO)[C@@H](O)[C@H]3O)c2[nH]1`, “active”; for `CCCCCCOc1cccc(N)c1`, “inactive”. `Cc1ccc(S(=O)(=O)Nc2cccc3c2O[C@H](CN(C)S(C)(=O)=O)[C@@H](C)CN([C@H](C)CO)C3=O)cc1`: the cytotoxicity call is “inactive”.

In the case of `C[C@@H]1CCCCO[C@@H](CN(C)S(=O)(=O)c2ccccc2)[C@H](C)CN([C@H](C)CO)C(=O)c2cc(NS(C)(=O)=O)ccc2O1`, the cytotoxicity call was “inactive”. The entry for `Cc1noc(C)c1S(=O)(=O)N(C)C[C@@H]1Oc2ccc(NS(=O)(=O)c3cn(C)cn3)cc2CC(=O)N([C@@H](C)CO)C[C@H]1C` is “inactive”; for `O=C(/C=C/c1cc2c(cc1Br)OCCO2)c1c(-c2ccccc2)c2cc(Cl)ccc2[nH]c1=O` it is “active”; for `O=C(Nc1cc(C(F)(F)F)cc(C(F)(F)F)c1)Nc1cnn(-c2ccc([N+](=O)[O-])cc2)c1C(F)(F)F` it is “active”. The entry for `C[C@@H]1CN([C@@H](C)CO)C(=O)CCCn2nncc2CO[C@@H]1CN(C)S(=O)(=O)c1ccc(C#N)cc1` is “inactive”. For `C[C@H]1CN([C@@H](C)CO)S(=O)(=O)c2ccc(-c3cncnc3)cc2O[C@H]1CN(C)C(=O)NC1CCCC1` the value was “inactive”; for `COc1cccc(C#Cc2ccc([C@@H]3[C@H](CO)N4C(=O)CN(S(=O)(=O)c5ccccc5C)C[C@@H]34)cc2)c1`, “inactive”.

`COc1ccc(cc1)CN1CC[C@]2(CC1)CN([C@@H](CO)c1[nH]c3cc(ccc3c12)OC)C(=O)Nc1ccc(cc1)F`: the cytotoxicity call was “active”. As to `COc1ccc(NC(=O)N2CCCCN3[C@H](COCCN(C)C)[C@H](c4ccc(C#Cc5ccccc5)cc4)[C@@H]3C2)cc1`, the cytotoxicity call was “active”.

On to `C[C@H]1CN([C@@H](C)CO)S(=O)(=O)c2ccc(C#Cc3ccc(F)cc3)cc2O[C@@H]1CN(C)S(C)(=O)=O`, for which the cytotoxicity call is “active”. The entry for `N#Cc1ccc[nH]c1=O` is “inactive”; for `O=S(=O)([O-])NC1CCCCC1.[Na+]` it is “inactive”.

Regarding `Cc1ccc(S(=O)(=O)N(C)C[C@H]2Oc3ccc(NC(=O)Nc4ccc(C(F)(F)F)cc4)cc3C(=O)N([C@@H](C)CO)C[C@H]2C)cc1`, the cytotoxicity call is “active”.

`C[C@@H]1CN([C@@H](C)CO)C(=O)c2cc(NC(=O)Nc3ccc(C(F)(F)F)cc3)ccc2O[C@@H](C)CCCCO[C@H]1CN(C)C`: the cytotoxicity call was “inactive”. The entry for `CCCNC(=O)Nc1ccc2c(c1)C(=O)N(C)C[C@@H](OC)[C@H](C)CN(C(=O)C1CCOCC1)[C@@H](C)CO2` is “inactive”.

For `COc1ccc(CN(C)C[C@H]2OCCCC[C@H](C)Oc3ccc(NS(=O)(=O)c4ccccc4)cc3C(=O)N([C@H](C)CO)C[C@H]2C)cc1`, the cytotoxicity call was “inactive”.

As for `COc1cccc(S(=O)(=O)Nc2ccc3c(c2)C(=O)N(C)C[C@H](OC)[C@H](C)CN(C(=O)Cc2cccnc2)[C@@H](C)CO3)c1`, the cytotoxicity call is “inactive”.

As to `C[C@H](CO)N1C[C@H](C)[C@H](CN(C)S(=O)(=O)c2cccc(F)c2)Oc2ncc(Br)cc2C1=O`, the cytotoxicity call is “inactive”.

For `Cc1noc(C)c1S(=O)(=O)Nc1ccc2c(c1)CC(=O)N([C@@H](C)CO)C[C@H](C)[C@H](CN(C)S(=O)(=O)c1ccc(Cl)cc1)O2`, the cytotoxicity call is “inactive”. Turning to `C[C@@H]1CN([C@H](C)CO)C(=O)c2cc(NC(=O)Nc3ccc(F)cc3)ccc2O[C@@H](C)CCCCO[C@@H]1CN(C)S(=O)(=O)c1ccc(Cl)cc1`, the cytotoxicity call was “inactive”. Regarding `C=C1CC[C@@H]2C(C)(C)CCC[C@@]2(C)[C@@H]1CC/C(C)=C/C(=O)OC`, the cytotoxicity call is “inactive”.

For `COc1cccc(S(=O)(=O)N(C)C[C@@H]2Oc3c(NC(=O)Nc4cccc5ccccc45)cccc3C(=O)N([C@@H](C)CO)C[C@H]2C)c1`, the cytotoxicity call is “active”. Turning to `Cc1ccc2c(Br)cc(Br)c(OC(=O)c3ccccc3)c2n1`, the cytotoxicity call was “active”.

In the case of `C[C@@H]1CCCCO[C@@H](CN(C)C)[C@@H](C)CN([C@H](C)CO)C(=O)c2cc(NC(=O)Nc3ccc(C(F)(F)F)cc3)ccc2O1`, the cytotoxicity call is “active”. The entry for `CC(C)CC#Cc1ccc2c(c1)O[C@@H](CN(C)S(=O)(=O)c1cccc(F)c1)[C@H](C)CN([C@H](C)CO)S2(=O)=O` is “inactive”. For `COc1ccc(S(=O)(=O)N(C)C[C@@H]2Oc3ccc(NC(=O)c4ccncc4)cc3CC(=O)N([C@H](C)CO)C[C@@H]2C)cc1` the value was “inactive”; for `COc1ccc(S(=O)(=O)N(C)C[C@H]2Oc3ccc(NS(=O)(=O)c4cn(C)cn4)cc3C(=O)N([C@H](C)CO)C[C@@H]2C)cc1`, “inactive”.

Consider `CN(C)CCCNC(=O)C[C@@H]1CC[C@H]2[C@@H](COc3ccc(NC(=O)c4cccc(F)c4)cc3C(=O)N2C)O1`, for which the cytotoxicity call is “inactive”. The entry for `C[C@@H]1CCCCO[C@@H](CN(C)C(=O)c2ccncc2)[C@@H](C)CN([C@@H](C)CO)C(=O)c2cc(NS(=O)(=O)c3cn(C)cn3)ccc2O1` is “inactive”. For `C=CCN(C#N)c1nc(N(C)C)nc(N(C)C)n1` the value was “inactive”; for `Cc1ccc(S(=O)(=O)N(C)C[C@@H]2Oc3ncc(-c4ccncc4)cc3C(=O)N([C@H](C)CO)C[C@H]2C)cc1`, “inactive”. For `O=C(C[C@H]1CC[C@H]2[C@@H](COC[C@@H](O)CN2S(=O)(=O)c2ccc(F)cc2)O1)N[C@H]1CCN(Cc2ccccc2)C1` the value was “inactive”; for `CN(C)CC#Cc1ccc([C@@H]2[C@@H](CO)N3C(=O)CN(C(=O)c4cccnc4)C[C@H]23)cc1`, “inactive”.

For the compound `CNC(=O)C[C@@H]1CC[C@@H]2[C@H](COC[C@H](O)CN2C(=O)c2ccc3c(c2)OCO3)O1`, the cytotoxicity call is “inactive”.

On to `C[C@@H]1CCCCO[C@H](CN(C)C(=O)CCC(F)(F)F)[C@H](C)CN([C@H](C)CO)C(=O)c2cc(NS(=O)(=O)c3ccccc3)ccc2O1`, for which the cytotoxicity call is “inactive”. For `C[C@H](CO)N1C[C@H](C)[C@H](CN(C)Cc2ccc(Cl)c(Cl)c2)Oc2ccc(NS(=O)(=O)c3ccccc3)cc2C1=O`, the cytotoxicity call is “inactive”. On to `C[C@@H]1CN([C@H](C)CO)C(=O)c2cc(NC(=O)Nc3ccc(C(F)(F)F)cc3)ccc2O[C@@H](C)CCCCO[C@H]1CN(C)S(C)(=O)=O`, for which the cytotoxicity call was “active”.

For `O=C1c2ccccc2[C@](Cc2ccccc2I)(C(=O)NCC(F)(F)F)[C@H](c2ccc(CO)cc2)N1C1CCCCC1`, the cytotoxicity call was “inactive”. For `COc1ccc(S(=O)(=O)Nc2cccc3c2O[C@@H](CN(C)C(=O)Nc2c(C)noc2C)[C@H](C)CN([C@@H](C)CO)C3=O)cc1` the value was “inactive”.

On to `CCn1c(=O)c(-c2cc(NC(=O)Nc3ccccc3)c(F)cc2Br)cc2cnc(NC)cc21`, for which the cytotoxicity call was “active”. In the case of `CC(C)N1CC[C@H](CN(C)Cc2ccc(Oc3ccccc3)cc2)Oc2c(NC(=O)c3ccncc3)cccc2C1=O`, the cytotoxicity call is “inactive”.

Consider `C[C@@H]1CN([C@H](C)CO)C(=O)c2cccc(NC(=O)c3ccc(-c4nccs4)cc3)c2O[C@@H]1CN(C)C(=O)Nc1cccc2ccccc12`, for which the cytotoxicity call was “inactive”. For `CCCCC(CC)COC(=O)C=Cc1ccc(OC)cc1` (stereo unspecified) the value was “inactive”; for `Cc1noc(C)c1S(=O)(=O)Nc1ccc2c(c1)CC(=O)N([C@@H](C)CO)C[C@H](C)[C@@H](CN(C)C(=O)Nc1ccccc1)O2`, “inactive”. Take `O=C1c2ccccc2-c2nc(-c3ccccc3)cc3cccc1c23`: the cytotoxicity call was “inactive”. Regarding `COc1ccc(S(=O)(=O)Nc2ccc3c(c2)C(=O)N([C@@H](C)CO)C[C@@H](C)[C@H](CN(C)C(=O)c2ccccc2)OCCCC[C@H](C)O3)cc1`, the cytotoxicity call was “inactive”. Take `C=CCOC(=O)[C@H]1[C@@H]2C(=O)O[C@@H](c3ccccc3)[C@@H](c3ccccc3)N2[C@@H](c2ccc(OCCOC(=O)[C@H]3C[C@H]4C(=O)N[C@@H](CC(C)C)C(=O)N4[C@H]3c3ccc(O)cc3)cc2)[C@]12C(=O)Nc1ccccc12`: the cytotoxicity call was “inactive”. In the case of `Cc1ccc(-c2nc(Nc3cccc(Cl)c3)sc2C)cc1`, the cytotoxicity call is “inactive”.

On to `O=C(C[C@@H]1CC[C@H](NS(=O)(=O)c2ccccc2)[C@@H](CO)O1)NCc1ccncn1`, for which the cytotoxicity call is “inactive”. For `Cc1noc(C)c1S(=O)(=O)Nc1cccc2c1O[C@H](CN(C)S(C)(=O)=O)[C@H](C)CN([C@@H](C)CO)C2=O` the value was “inactive”; for `C[C@@H]1CN([C@H](C)CO)C(=O)c2cc(NC(=O)CCCN(C)C)ccc2O[C@@H](C)CCCCO[C@H]1CN(C)S(=O)(=O)c1cn(C)cn1`, “inactive”; for `CC(=O)N(C[C@@H](O)CO)c1c(I)c(C(=O)NC[C@@H](O)CO)c(I)c(C(=O)NC[C@@H](O)CO)c1I`, “inactive”. For `COc1ccc(NC(=O)Nc2ccc3c(c2)C(=O)N([C@H](C)CO)C[C@@H](C)[C@@H](CN(C)C(=O)Nc2ccc(C(F)(F)F)cc2)O3)cc1` the value was “inactive”. For the compound `C[C@H]1CN([C@@H](C)CO)C(=O)c2cc(C#Cc3ccccc3)cnc2O[C@@H]1CN(C)C(=O)CCN1CCCCC1`, the cytotoxicity call is “active”.

As to `O=C(O)C[C@@H]1C(=O)O[C@H]2[C@@H](OC(=O)c3cc(O)c(O)c(O)c3)[C@H](OC(=O)c3cc(O)c(O)c4c3[C@H]1[C@H](O)C(=O)O4)[C@H](OC(=O)c1cc(O)c(O)c(O)c1)O[C@@H]2COC(=O)c1cc(O)c(O)c(O)c1`, the cytotoxicity call was “active”. For `COc1ccccc1CNC(=O)C[C@@H]1CC[C@@H]2[C@H](COC[C@@H](O)CN2C(=O)Nc2ccc(F)cc2)O1` the value was “inactive”.
